The test system of assay [1] is Vero E6 infected with SARS-CoV-2. Nature of the assay: morphology score (similarity to uninfected cells); higher = more like uninfected cells. The settings on record: 24 h.
Assay [2] has the same test system. Briefly: SARS-CoV-2 infection rate relative to infected DMSO; higher = more infection, active = 60 or less. The settings on record: 24 h.

Here are results for 32 compounds from the supplement of paper PMC13380429.

`COc1ccc2cc(C(C)C(=O)Oc3ccc(C(N)=S)cc3)ccc2c1` (centres undefined) (10 µM) yielded a morphology score in assay [1] of 0.117. In addition, the SARS-CoV-2 infection rate in assay [2] is 97% (inactive).
`CCC(=O)O[C@]1(C(=O)CCl)[C@@H](C)C[C@H]2[C@@H]3C[C@H](F)C4=CC(=O)C=C[C@]4(C)[C@@]3(F)[C@@H](O)C[C@@]21C` [halobetasol-propionate] (10 µM) showed a morphology score in assay [1] of 0.0989. Further, the SARS-CoV-2 infection rate in assay [2] is 106% (inactive).
Turning to `c1cnc2cc3c(cc2n1)[C@@H]1CNC[C@H]3C1` [varenicline] (10 µM), the morphology score in assay [1] was -0.0409. For the same compound, in assay [2], the SARS-CoV-2 infection rate was 101% (inactive).
Compound `CN1C[C@H](CNC(=O)OCc2ccccc2)C[C@@H]2c3cccc4c3c(cn4C)C[C@H]21` [metergoline] (10 µM) displayed a morphology score in assay [1] of 0.164. Besides, the SARS-CoV-2 infection rate in assay [2] is 97.5% (inactive).
In assay [1], `Cc1ccc(NC(=O)c2ccc(CN3CC[C@H](N(C)C)C3)c(C(F)(F)F)c2)cc1Nc1nccc(-c2cncnc2)n1` [bafetinib] (0.833333 µM) registered a morphology score of 0.358. The SARS-CoV-2 infection rate in assay [2] is 104% (inactive).
On the same counts, the results for `CC(C)(C)[C@]1(O)CCN2C[C@H]3c4ccccc4CCc4cccc(c43)[C@@H]2C1` [butaclamol] (10 µM) are 0.273 and 101% (inactive).
`CN1C(=O)N(C)C2C1N(C)C(=O)N2C` (centres undefined) [mebicar] (10 µM): the morphology score in assay [1] worked out at 0.0884. For the same compound, the SARS-CoV-2 infection rate in assay [2] is 107% (inactive).
In the same order, the values of `Cc1cc(C)cc(C(=O)O[C@H]2C[C@H]3CC[C@@H](C2)N3C)c1` [tropanyl-3,5-dimethylbenzoate] (10 µM) are 0.23 and 90% (inactive).
The compound `C=C1/C(=C\C=C2/CCC[C@]3(C)[C@@H]([C@H](C)/C=C/C=C/C(O)(CC)CC)CC[C@@H]23)C[C@@H](O)C[C@@H]1O` [seocalcitol] (10 µM) yielded a morphology score in assay [1] of -0.0779. In assay [2], the SARS-CoV-2 infection rate is 110% (inactive).
On the same counts, the results for `N#Cc1c(N)nc(SCc2csc(-c3ccc(Cl)cc3)n2)c(C#N)c1-c1ccc(OCCO)cc1` [capadenoson] (10 µM) are -0.145 and 115% (inactive).
In the same order, the values of `Cc1cccc(N(C)C(=S)Oc2ccc3ccccc3c2)c1` [tolnaftate] (10 µM) are 0.136 and 104% (inactive).
The compound `CC(C)(C)NCC(O)COc1ccc(NC(=O)NC2CCCCC2)cc1` (centres undefined) [talinolol] (10 µM) came in with a morphology score in assay [1] of 0.0728. Also, the SARS-CoV-2 infection rate in assay [2] was 106% (inactive).
In turn, `O=C(O)CCNc1cc(N2CCc3ccccc3CC2)nc(-c2ccccn2)n1` (10 µM) registered a morphology score in assay [1] of 0.19. In addition, the SARS-CoV-2 infection rate in assay [2] was 101% (inactive).
Turning to `CN1CCC[C@@H]1CCSc1ccc(O)cc1` (10 µM), the morphology score in assay [1] is -0.0396. Moreover, the SARS-CoV-2 infection rate in assay [2] is 112% (inactive).
For the compound `CCOC(=O)Nc1ccc(NCc2ccc(F)cc2)cc1N` [Retigabine] (10 µM), the morphology score in assay [1] came out at 0.067. In addition, in assay [2], the SARS-CoV-2 infection rate was 106% (inactive).
On the same counts, the results for `O=C(O)Cc1ccc(CCNS(=O)(=O)c2ccc(Cl)cc2)cc1` [daltroban] (10 µM) are 0.136 and 97.5% (inactive).
For `COc1ccc2c(c1)CN(C)CC2c1ccc(Cl)c(Cl)c1` (centres undefined) [diclofensine] (10 µM), the morphology score in assay [1] amounted to 0.0249. For the same compound, the SARS-CoV-2 infection rate in assay [2] was 106% (inactive).
Take `CC[C@H]1OC(=O)[C@H](C)[C@@H](O[C@H]2C[C@@](C)(OC)[C@@H](O)[C@H](C)O2)[C@H](C)[C@@H](O[C@@H]2O[C@H](C)C[C@H](N(C)C)[C@H]2O)[C@](C)(OC)C[C@@H](C)C(=O)[C@H](C)[C@@H](O)[C@]1(C)O` [clarithromycin] (10 µM): in assay [1], the morphology score was -0.0778. In assay [2], the SARS-CoV-2 infection rate is 109% (inactive).
Compound `O=C(Nc1ccc(C(F)(F)F)cn1)N1CCN(c2ncccc2C(F)(F)F)CC1` (10 µM) showed a morphology score in assay [1] of 0.0927. Further, the SARS-CoV-2 infection rate in assay [2] is 93.5% (inactive).
For the compound `C[C@H](CCC(=O)O)[C@H]1CC[C@H]2[C@@H]3[C@@H](O)C[C@@H]4C[C@H](O)CC[C@]4(C)[C@H]3CC[C@]12C` [ursodiol] (10 µM), the morphology score in assay [1] is -0.0233. Besides, the SARS-CoV-2 infection rate in assay [2] is 106% (inactive).
`CC12CCC(C(=O)N(CCCCN3CCN(c4ccccn4)CC3)C1=O)C2(C)C` (centres undefined) [piricapiron] (10 µM): the morphology score in assay [1] was 0.11. The SARS-CoV-2 infection rate in assay [2] was 103% (inactive).
`C=CCN1CC[C@]23c4c5ccc(O)c4O[C@H]2[C@@H](OCCOCCOCCOCCOCCOCCOCCOC)CC[C@@]3(O)[C@H]1C5` [naloxegol] (10 µM) registered a morphology score in assay [1] of 0.25. In addition, in assay [2], the SARS-CoV-2 infection rate was 92% (inactive).
In turn, `Cc1[nH]cnc1-c1ccc(Cl)cc1` [lofemizole] (10 µM) yielded a morphology score in assay [1] of -0.0942. Also, the SARS-CoV-2 infection rate in assay [2] was 102% (inactive).
For `CCC(NC(C)C)C(O)c1ccc(O)c2[nH]c(=O)ccc12` (centres undefined) [procaterol] (10 µM), in assay [1], the morphology score was 0.142. Also, in assay [2], the SARS-CoV-2 infection rate is 88% (inactive).
In the same order, the values of `C#CCC(Cc1cnc2nc(N)nc(N)c2n1)c1ccc(C(=O)N[C@@H](CCC(=O)O)C(=O)O)cc1` (some centres undefined) [pralatrexate] (10 µM) are 0.042 and 104% (inactive).
For `CSc1ccccc1OCC(O)CNC(C)C` (centres undefined) [tiprenolol] (10 µM), in assay [1], the morphology score was -0.224. For the same compound, the SARS-CoV-2 infection rate in assay [2] was 110% (inactive).
`CC(=O)OCC(=O)[C@@]1(OC(C)=O)[C@@H](C)C[C@H]2[C@@H]3C[C@H](F)C4=CC(=O)C=C[C@]4(C)[C@@]3(F)[C@@H](O)C[C@@]21C` [diflorasone-diacetate] (10 µM) yielded a morphology score in assay [1] of 0.0652. Further, the SARS-CoV-2 infection rate in assay [2] is 113% (inactive).
On to `Nc1nc(=O)c(Br)c(-c2ccccc2)[nH]1` [bropirimine] (10 µM), for which the morphology score in assay [1] amounted to 0.109. For the same compound, the SARS-CoV-2 infection rate in assay [2] was 99.5% (inactive).
Regarding `CN(C)CCCO[C@@H]1[C@H]2OC(C)(C)O[C@H]2O[C@@H]1[C@H](O)CO` [amiprilose] (10 µM), the morphology score in assay [1] was -0.0292. The SARS-CoV-2 infection rate in assay [2] is 104% (inactive).
In the same order, the values of `c1ccc(-c2ccc(CNc3nc(-c4ccccn4)nnc3-c3ccccc3)cc2)cc1` (10 µM) are -0.0584 and 114% (inactive).
`O=C(O)c1ccccc1C(=O)Nc1ccc(S(=O)(=O)Nc2nccs2)cc1` [phthalylsulfathiazole] (10 µM) had a morphology score in assay [1] of 0.162. For the same compound, the SARS-CoV-2 infection rate in assay [2] was 102% (inactive).
Consider `Nc1ccc(C(=O)Nc2cccc(-c3nc(N4CCOCC4)c4oc5ncccc5c4n3)c2)cn1` (10 µM), for which, in assay [1], the morphology score was 0.168. In addition, in assay [2], the SARS-CoV-2 infection rate was 94.5% (inactive).
